# In ChEMBL document CHEMBL1157539, “Thousands of chemical starting points for antimalarial lead identification” (Nature, 2010):
# System: Plasmodium falciparum
# Test: GSK_TCMDC: Inhibition of Plasmodium falciparum Dd2 in whole red blood cells, using parasite LDH activity as an index of growth. Test compounds present at 2uM
# Type: functional
row,Compound,Inhibition
1,Cc1ccc(NC(=O)c2ccc(NCCCN3CC(C)CC(C)C3)c([N+](=O)[O-])c2)cc1F (stereo unspecified),85%
2,COc1cccc2cc(C(=O)N[C@@H](CC(C)C)C(=O)N[C@H](/C=N/N3C(=O)CN(Cc4ccccc4)C3=O)CCc3ccccc3)oc12,52%
3,Cc1cccc2sc(N(CCCn3ccnc3)C(=O)C=Cc3cccs3)nc12.Cl,9%
4,Cc1[nH]c2ccc(-c3ccc(N(C)C)cc3)cc2c(=O)c1Cl,96%
5,COc1cccc2cc(C(=O)N[C@@H](CC(C)C)C(=O)N[C@H](C=NN3CCCC3=O)Cc3ccccc3)oc12,80%
6,CN(C)CCNC(=O)c1csc(Nc2ccc(Cl)c(Cl)c2)n1,100%
7,O=C(N[C@H]1CCN(Cc2ccc(OCCN3CCNCC3)c(Cl)c2)C1)c1ccc(Cl)c(Cl)c1.O=C(O)C(F)(F)F,5%
8,Cc1cc(NC(=O)CCN2CCN(c3cccc(Cl)c3Cl)CC2)ccc1N1CCN(C(C)C)CC1.Cl,8%
9,CCOc1ccc(-c2nonc2NC(=O)c2cccc(Cl)c2)cc1OCC,99%
10,COc1ccc(CNCc2ccccc2)cc1-c1ccc(S(=O)(=O)NCCN2CCCC2)cc1.O=C(O)C(F)(F)F,39%
11,COc1ccc2c(c1)CC1CN(CCCCNC(=O)c3ccc(NC(=O)c4cc(Cl)cc(Cl)c4)cc3)CCN1C2 (stereo unspecified),57%
12,CCOC(=O)N1CCC(NC(=O)c2ccc(C(C)(C)C)cc2OC)CC1,0%
13,CCCCn1c(SC(C)C)nc2c(c1=O)C1(CCCCC1)Cc1ccccc1-2,60%
14,Cl.N#Cc1ccc(NC(=O)c2ccc(Cc3ccc4c(c3)CCN(C3CCC3)CC4)cn2)cc1,2%
15,O=C(NCCCCN1CCC(c2ccc(-c3ccco3)cc2)CC1)c1ccc(NC(=O)c2ccc(Cl)cc2)cc1,97%
16,CN1CCN(c2ccnc3ccc(NC(=O)c4ccc(Cl)c(Cl)c4)cc23)CC1,64%
17,c1ccc2oc(-c3cc4ccncc4cc3OC3CCNCC3)cc2c1,96%
18,CCN(CC)CCOc1ccc(C(O)(C#CC(O)(c2ccc(Br)cc2)c2ccc(OCCN(CC)CC)cc2)c2ccc(Br)cc2)cc1 (stereo unspecified),99%

row,Compound,Inhibition
1,CCCc1cc(NCC)nc(Nc2ccc(C)cc2)n1,16%
2,Clc1cc(Nc2ncnc3cc(C#C[C@H]4CCCN4)sc23)cc2nc(Cc3ccccc3)[nH]c12.O=C(O)C(F)(F)F,57%
3,Cc1ccc(NC(=O)c2cccc(C#N)c2)cc1-c1ccc(C(=O)Nc2ccncc2)cc1,64%
4,Cc1nnc2c(NC(=O)NC3CCCC3)cc3cc(-c4ccc(CN(C)C)cc4)ccc3n12,37%
5,CC1(C)OC[C@]2(C)[C@@H](CC[C@]3(C)C4=CC(=O)CCC4CC[C@@H]23)O1 (stereo partly specified),95%
6,CN(Cc1ccc(NC(=O)CCC2CCN(C(=O)/C=C/c3ccc(Cl)c(Cl)c3)CC2)cc1)C1CCOCC1,2%
7,c1ccc(-c2cc(NCCCn3ccnc3)nc(-c3cccnc3)n2)cc1,6%
8,N#Cc1ccc(N[C@@H](CC2CCCCC2)C(=O)N[C@@H]2CCCc3ccccc32)c2ccccc12.O=C(O)C(F)(F)F,99%
9,Cc1cc(-c2ccc(CNC3Cc4ccccc4C3)cc2)ccc1S(=O)(=O)NCCN1CCCC1.O=C(O)C(F)(F)F,73%
10,O=C(/C=C/c1ccc(Cl)cc1)NCCCCCN1CCCN(C(=O)Nc2ccc(F)c(Cl)c2)CC1,6%
11,CN(C)C1CCN(Cc2ccc(N3CCN(Cc4cccc5[nH]ccc45)CC3)nc2)CC1,17%
12,CC(C)(C)c1ccc(CNC(=O)c2cc(CNC3CCNCC3)ccc2O)cc1,8%
13,CCCCN(CCCC)CCOc1cc2c(cc1OC)CCN2C(=O)/C=C/c1ccccc1Cl.Cl,31%
14,CCCCCC(C)NC[C@@H](O)[C@H](Cc1ccccc1)NC(=O)c1cc(NCC)cc(N2CCCCS2(=O)=O)c1.Cl (stereo partly specified),79%
15,O=C(Nc1ccc(Cn2ncc(N3CCCNCC3)c(Cl)c2=O)cc1)Nc1ccc(F)cc1[N+](=O)[O-],0%
16,COc1ccc(-c2ccc(NC(=O)c3ccc(Cl)cc3)cc2)cc1CN(C)CCN(C)C.O=C(O)C(F)(F)F,61%
17,CN1CCCC(CN2CCN(Cc3ccc(-c4ccc(-c5nc6ccccc6[nH]5)cc4)cc3)CC2)C1.O=C(O)C(F)(F)F (stereo unspecified),100%
18,Cc1nc(N)nc(N)c1OCc1cccc2ccccc12.Cl,11%
